Data taken from paper PMC4336329 (PLoS ONE, 2015).
About 14,000 (4.5%) of roughly 310,000 compounds showed an effect of 50% or more. The effect is printed as a negative number. For the sample, strong results were picked, then their nearest neighbours and some compounds at random.

Molecular target: human ether-à-go-go-related gene (hERG) potassium channel (human, UniProt Q12809)
Experiment: primary screen, population patch clamp on CHO cells stably expressing hERG; higher = less effect of the substance
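Note: peak tail current of the secondary pulse compared with the same well before compound.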

Sequence of human ether-à-go-go-related gene (hERG) potassium channel (Q12809 whole entry, looked up): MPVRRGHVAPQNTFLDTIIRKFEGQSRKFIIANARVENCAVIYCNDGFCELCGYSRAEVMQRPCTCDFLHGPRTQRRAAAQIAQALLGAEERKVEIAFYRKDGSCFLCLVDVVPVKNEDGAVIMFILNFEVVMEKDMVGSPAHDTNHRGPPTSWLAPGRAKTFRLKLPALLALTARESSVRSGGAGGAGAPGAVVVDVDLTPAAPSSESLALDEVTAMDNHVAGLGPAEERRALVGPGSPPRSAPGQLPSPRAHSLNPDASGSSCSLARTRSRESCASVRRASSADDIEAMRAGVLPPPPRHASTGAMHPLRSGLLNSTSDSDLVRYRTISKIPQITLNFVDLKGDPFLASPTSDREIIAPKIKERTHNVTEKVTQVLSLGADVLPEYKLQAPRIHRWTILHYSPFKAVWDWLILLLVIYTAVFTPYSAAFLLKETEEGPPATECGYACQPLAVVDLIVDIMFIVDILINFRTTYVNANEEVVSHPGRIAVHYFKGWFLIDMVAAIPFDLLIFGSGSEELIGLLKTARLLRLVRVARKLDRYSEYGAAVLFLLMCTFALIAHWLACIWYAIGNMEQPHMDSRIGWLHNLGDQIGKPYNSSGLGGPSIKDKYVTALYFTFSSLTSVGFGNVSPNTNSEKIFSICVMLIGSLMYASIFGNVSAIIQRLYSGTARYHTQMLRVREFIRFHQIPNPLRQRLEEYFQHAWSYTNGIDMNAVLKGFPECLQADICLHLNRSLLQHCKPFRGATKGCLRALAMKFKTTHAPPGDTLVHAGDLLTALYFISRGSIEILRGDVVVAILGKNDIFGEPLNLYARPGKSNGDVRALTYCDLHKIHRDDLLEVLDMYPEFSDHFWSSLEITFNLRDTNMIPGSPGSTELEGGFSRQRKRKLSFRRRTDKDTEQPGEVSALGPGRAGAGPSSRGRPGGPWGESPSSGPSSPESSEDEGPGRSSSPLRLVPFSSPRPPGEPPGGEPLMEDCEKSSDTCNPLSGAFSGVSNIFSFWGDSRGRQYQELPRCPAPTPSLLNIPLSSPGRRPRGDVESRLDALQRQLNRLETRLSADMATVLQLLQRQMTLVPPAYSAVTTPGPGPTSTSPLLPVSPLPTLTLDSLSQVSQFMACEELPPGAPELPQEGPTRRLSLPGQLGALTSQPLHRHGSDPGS

| Compound | hERG current change (%, negative = inhibition) at 10uM [%] |
| --- | --- |
| CCN(CC(=O)Nc1ccc2c(c1)OCCO2)Cc1cc(=O)n2ccsc2n1 | 3.88 |
| Cc1onc(-c2ccccc2Cl)c1C(=O)Nc1ccc2c(c1)OCO2 | 10.3 |
| Cc1cccc(C)c1NC(=O)c1cc2c(=O)c3ccccc3oc2nc1C(F)(F)F | -3.38 |
| COCCCNCCCCOc1cccc(Br)c1.O=C(O)C(=O)O | -19.3 |
| CC(C)[C@H](NC(=O)c1ccco1)C(=O)NC12CC3CC(CC(C3)C1)C2 | -5.81 |
| CCCCN(CCCC)C(=O)CN(C)S(=O)(=O)c1ccc2c(c1)n(C)c(=O)c(=O)n2C | -37 |
| CCCC(c1c(C)n(C)n(-c2ccccc2)c1=O)c1c(C)n(C)n(-c2ccccc2)c1=O | 0.692 |
| CNC(=O)c1c(NC(=O)c2ccc(S(=O)(=O)N3CCCCC3)cc2)sc2c1CCN(C(C)C)C2 | -65.8 |
| CCN(CC)CCCn1c(=S)[nH]c2cc(C(=O)OC)ccc2c1=O | -33 |
| COc1ccc(OC)c(-n2c(-c3cc(-c4ccco4)[nH]n3)n[nH]c2=S)c1 | 1.18 |
| Cc1cc(N2CCCC2)n2nc(C)nc2n1 | -11.8 |
| CSc1ncc(CN2CCCC(C(=O)c3cccc(Cl)c3)C2)cn1 (stereo not shown) | -47.1 |
| CC(O)CN1CC(O)=C(c2nc3ccccc3s2)C1=N (stereo not shown) | 3.89 |
| Cc1nc2ccccc2n1C1CCN(CC(=O)NCc2ccc(F)cc2)CC1 | -58 |
| CCn1c(COc2ccccc2C)nc2ccccc21 | 4.07 |
| COCCNC(=O)CCc1nc2cccnc2n1Cc1ccc(OC)cc1 | 8.65 |
| Cc1cccc(NC(=O)[C@H](NC(=O)[C@@H]2Cc3ccccc3CN2)c2ccccc2)c1 | -54.4 |
| COc1cccc(NC(=O)c2cc([N+](=O)[O-])ccc2N2CCN(C)CC2)c1 | -57.7 |
| O=S(=O)(NCc1ccc(C(F)(F)F)cc1)c1ccc(-n2cnnn2)cc1 | -22.2 |
| Cc1ccc(C)n1-c1ncc(Br)cn1 | 6.58 |
| Cl.O.O=c1c2ccccc2nc2n1CC/C2=C/N1CCN(c2cccc(C(F)(F)F)c2)CC1 | -28 |
| Cc1cc(OCC(=O)NCc2ccncc2)c2c(C)cc(=O)oc2c1 | -30.1 |
| COc1ccc(Cl)cc1NC(=O)CCCN1C(=O)CCC1=O | 14.4 |
| Cl.Cn1c(=N)n(CC(O)c2ccco2)c2ccccc21 (stereo not shown) | -9.79 |
| CCCN(Cc1cc2ccc(C)cc2[nH]c1=O)S(=O)(=O)c1ccccc1 | 6.34 |
| O=C(COC(=O)c1cccc2ccccc12)Nc1cccnc1Cl | 0.703 |
| COc1ccc(NC(=O)CSc2nnc(-c3cccs3)n2N)c(OC)c1 | 0.565 |

| Compound | hERG current change (%, negative = inhibition) at 10uM [%] |
| --- | --- |
| O=C(COC(=O)COc1ccccc1[N+](=O)[O-])Nc1cccc(Br)c1 | 9.05 |
| CCN(CC)CC(C)CNC(=O)C1(O)c2ccccc2NC(=O)N1c1ccc(Cl)c(Cl)c1 (stereo not shown) | 3.31 |
| O=C(Nc1ccc(S(=O)(=O)Nc2ncccn2)cc1)c1cccc(Br)c1 | 16.5 |
| Cc1cc(NC(=O)CSCc2ccc([N+](=O)[O-])cc2)no1 | -1.21 |
| Cc1ccc(C)c(-n2cc(CN3CCCN(C=O)CC3)c(-c3ccccc3)n2)c1 | -31.9 |
| O=C(CCl)N1N=C(c2ccco2)CC1c1ccco1 (stereo not shown) | 14 |
| Cc1ccc2nc3c(cc(C(=O)NCCN4CCOCC4)c(=N)n3CCCN3CCOCC3)c(=O)n2c1 | -7.16 |
| Cc1ccc2c(c1)N(CC(=O)N1CCOCC1)C(=O)CO2 | 4.9 |
| CCOc1ccccc1OCC(=O)Nc1c(C)n(C)n(-c2ccccc2)c1=O | -6.05 |
| O=C(CN1CCN(Cc2ccccc2)CC1)Nc1ccc([N+](=O)[O-])cc1C(=O)Nc1ccccc1F | -77.5 |
| CN(C)S(=O)(=O)N1CCc2ccccc2C1 | 2.94 |
| CCCS(=O)(=O)N1CCN(Cc2ccc([N+](=O)[O-])cc2)CC1.O=C(O)C(=O)O | -51.9 |
| CCC(=O)Nc1c2c(nn1-c1cccc(Cl)c1)CS(=O)(=O)C2 | -38.7 |
| CSc1ccccc1NC(=O)Cn1ccsc1=N | 33.3 |
| Cc1ccc(S(=O)(=O)Nc2cc(C(=O)N3CCC4(CC3)OCCO4)ccc2N2CCCCC2)cc1 | -51.3 |
| COc1ccc(-c2noc(CSc3nnc(-c4ccccc4)n3C)n2)cc1 | -32.8 |
| CC(=O)NC(Cc1ccc(F)c(F)c1)C(=O)NC1CCN(c2c(Cc3ccccc3)c(C)nc3ncnn23)CC1 (stereo not shown) | -58.7 |
| O=C(CNC(=O)c1ccccc1F)OCc1csc(-c2ccccc2)n1 | 14.6 |
| C/C(=N\NC(=O)c1nonc1N)c1cccs1 | 4.26 |
| CCOc1ccc(N2C(=O)CC(N3CCC(O)(c4ccc(Br)cc4)CC3)C2=O)cc1 (stereo not shown) | -49.1 |
| Cc1ccc(Cl)c(OCC(=O)Nc2ccccc2N2CCCCC2)c1 | 5.15 |
| Cc1c(C(=O)N/N=C/c2ccccn2)nnn1-c1nonc1N | -15.6 |
| COc1ccccc1NC(=S)N(CCCN(C)C)Cc1cc2cc3c(cc2[nH]c1=O)OCO3 | 33.3 |
| CCOc1ccc(-c2nnc3ccc(SCC(=O)N4CCCCC4)nn23)cc1 | -5.88 |
| CCOc1ccc(NCc2nc3ccccc3n2CCOc2ccccc2)cc1 | -11.6 |
| COc1cc(CNCCc2ccc3c(c2)OCO3)cc(OC)c1OC.O=C(O)C(=O)O | -14.2 |
| Cc1cccc(NC(=O)N2CCC(C(=O)c3ccc(F)cc3)CC2)c1 | -40.6 |

| Compound | hERG current change (%, negative = inhibition) at 10uM [%] |
| --- | --- |
| Cc1ccccc1N1C(=O)C(Oc2ccc(Cl)cc2)C1CNCCCOC(C)C (stereo not shown) | -53.4 |
| C#Cc1ccc(CN2CCC(C(=O)Nc3ccc(Oc4ccccc4)nc3)CC2)cc1 | -72.3 |
| C=CCN1C(=O)c2ccc(C(=O)N3CCN(S(=O)(=O)c4cccc(Cl)c4)CC3)cc2C1=O | -14.8 |
| Cc1ccc(NS(=O)(=O)c2ccc(C(=O)N3CCC3)cc2)cc1 | 15.7 |
| CCOC(=O)c1c(C)n(C)c2c(C)cc(O)c(OC(=O)CC)c12 | 7.65 |
| CCCCn1c(N)c(N(CCC(C)C)C(=O)C2=NN(c3cc(C)ccc3C)C(=O)CC2)c(=O)[nH]c1=O | -1.89 |
| CC(=O)N1Cc2cc(N)ccc2Oc2ccccc21 | 9.9 |
| O=C(CCNC(=O)c1ccccc1Cl)Nc1cccc(S(=O)(=O)N2CCOCC2)c1 | 0.307 |
| COc1ccc(F)c(-c2nc(CN3CCN(C(=O)c4ccco4)CC3)c(C)o2)c1 | -35.9 |
| CSc1ccc(NC(=O)NCCN2CCc3ccccc3C2)cc1 | -43.6 |
| CCn1cnc2sc(C(=O)N(Cc3ccc(N(C)C)cc3)Cc3ccco3)c(C)c2c1=O | -22.2 |
| C=CCSc1nc2c(c(=O)[nH]1)C(C(C)C)C(C#N)=C(N)O2 (stereo not shown) | 3.05 |
| COc1ccc(/C=C(\NC(=O)c2ccc([N+](=O)[O-])cc2)C(=O)NCCCN2CCOCC2)cc1 | -77 |
| Cc1nn(-c2ccccc2)c(N2CCCC2)c1/C=C1\N=C(c2ccccc2)OC1=O | 11.7 |
| Cc1nonc1OCCNCCNc1ccc([N+](=O)[O-])c2cccnc12 | -52.2 |
| Cc1cccc(-c2cc(C(=O)Nc3cccnc3)c3ccccc3n2)c1 | -21.2 |
| Cc1ccc(S(=O)(=O)NCCC(=O)N2CCCCCC2)cc1 | 1.86 |
| CCCc1nc(Nc2nc3ccccc3o2)nc(C)c1C(=O)OCC | -18.3 |
| CN1/C(=C/C=C(C#N)C#N)C=Cc2ccccc21 | 11.5 |
| CCOC(=O)N1CCN(CC(=O)Nc2ccc(F)cc2F)CC1 | -28.6 |
| O=C1COc2ccc(S(=O)(=O)NCCc3ccccc3)cc2N1 | 10.7 |
| CCOC(=O)CC1CCCCN1Cc1cn[nH]c1-c1ccc(F)cc1F (stereo not shown) | -64.8 |
| CCCc1cc(=O)[nH]c(-n2[nH]c3c(c2=O)CCCC3)n1 | 13.9 |
| Cc1cccc(-c2ocnc2C(=O)Nc2ccccc2C(=O)N2CCCC2)c1 | -37 |
| Cc1cc(NC(=O)c2ccc(S(=O)(=O)N(C)CC3CCCO3)cc2)no1 (stereo not shown) | 2.09 |
